Inconclusive results are not listed. Where a call stands in place of a potency, no number is given. Unmarked numbers belong to inactive results. Active and inactive are the calls of the source. Calls come from the whole dose curve; as a rule, active = well fitted curve in the direction sought with a large enough effect; inconclusive = small, poorly fitted or top-dose-only effect, or another doubt; inactive = no such curve, though single readings can be large or run the other way.
Assay: qHTS for activators of dead-cell proteases activity screened against the NCATS CANVASS Library (AID 1347392);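 note: luminescence from protease leaking out of membrane-damaged cells cleaving impermeant substrate; rising signal means more cytotoxicity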
Settings: HepG2 cytotoxicity, dead-cell protease luminescence, 5 h; series mostly up to 46.1 µM
From the text: Natural products and their derivatives continue to be wellsprings of nascent therapeutic potential. However, many laboratories have limited resources for biological evaluation, leaving their previously isolated or synthesized compounds largely or completely untested. To address this issue, the Canvass library of natural products was assembled (https://tripod.nih.gov/canvass), in collaboration with academic and industry researchers, for quantitative high-throughput screening (qHTS) across a diverse set of cell-based and biochemical assays. The pure (>85% purity by liquid chromatography/mass spectrometry [LC/MS]) Canvass library of 346 natural products were submitted by 45 academic laboratories and companies around the world. We collected pure natural products to circumvent deconvolution and structure elucidation due to time and resource limitations. The library was formatted into 1536-well plates and evaluated in 50 qHTS (in an 11-pnt concentration series) bioassays with broad scope of disease-relevant mechanisms. The resulting data set from 50 different assays was then systematically analyzed to identify overall trends and specific natural products with interesting biological activities. Reported herein are the results of each individual qHTS and their corresponding assay protocol. This cytotoxicity assay measures dead-cell protease activity (proteases are released from cells that have lost membrane integrity). A luminogenic cell-impermeant peptide substrate (AAF-aminoluciferin) is used to measure dead-cell protease activity. The amount of luminescence directly correlates with the percentage of cells undergoing cytotoxic stress. National Center for Advancing Translational Sciences (NCATS), Rockville, MD National Institute of Health (NIH), Bethesda, Maryland
Protease-screen assay protocol: 1. In a white-solid bottom 1536-well plate, 5 uL of HepG2 cell suspension was dispensed using a Multidrop Combi (Thermo Fisher Scientific) at a final concentration of 2000 cells / well. 2. The assay plates were incubated for 18 hours at 37C, 5% CO2 to acclimate and attach. 3. […] of compounds (in DMSO; columns 5-48), vehicle control DMSO, and positive control were pin transferred into the assay plates using the Kalypsis pin tool (Wako USA) equipped with a 1536-well pin heads. This yields a final CANVASS compound concentration of 0.4 nM - 95 uM. 4. The assay plates were incubated for 5 hours at 37C, 5% CO2. 5. After compound treatment, 5 uL per well of CytoTox-Glo (Promega) reagent was added using the BioRAPTR dispenser. 6. The assay plates were incubated for 15 min at room temperature. 7. The luminescence readout was obtained using the ViewLux plate reader (PerkinElmer) using a clear emission filter, 2x binning, 1 sec exposure settings.

**Q.** For `CCCc1c2c([nH]c(=O)c1C)C(=O)c1[nH]c(=O)c(C)c(CCC)c1C2=O`, which Potency is on record?
**A.** The Potency was “inactive”.

**Q.** With `CC(C)=CCCC(C)(O)[C@H]1CC=C(C)C(O)C1` (stereo not given in full) as the compound, how does the Potency read?
**A.** The Potency was “inactive”.

**Q.** With `COc1cc(C2C3=C(Cc4cc5c(cc42)OCO5)C(=O)OC3)cc(OC)c1OC` (stereo not given) as the compound, how does the Potency read?
**A.** The Potency was “inactive”.

**Q.** Which Potency does the source give for `COc1ccc2[nH]c3c(c2c1)CCN1C[C@H]2C[C@@H](OC(=O)c4cc(OC)c(OC)c(OC)c4)[C@H](OC)[C@@H](OC)[C@H]2C[C@H]31` here?
**A.** The Potency was “inactive”.

**Q.** For `C[C@H](c1cnc(N)[nH]1)c1ccc(O)c2[nH]cc(-c3cnc(-c4c[nH]c5ccccc45)c(=O)[nH]3)c12`, which Potency is on record?
**A.** The Potency was “inactive”.

**Q.** Which Potency does the source give for `C[C@H]1C=C[C@H]2CCCC[C@@H]2[C@H]1C(=O)[C@H]1CC2=C(C(=O)O)CCN2C1=O` here?
**A.** Its Potency is “inactive”.

**Q.** For `O=c1cc(-c2ccc(O)c(O)c2)oc2cc(O[C@@H]3O[C@H](CO)[C@@H](O)[C@H](O)[C@H]3O)cc(O)c12`, which Potency is on record?
**A.** The Potency was “inactive”.

**Q.** For `C=C1C[C@]23C=CC(=O)[C@@](C)(CCCC(C)C(=O)N[C@@H](CO)C(=O)O)[C@@H]2C[C@@H]1CC3` (stereo not given in full), which Potency is on record?
**A.** Its Potency is “inactive”.

**Q.** With `C=C[C@@]1(C)CC[C@@H]([C@H](C)C(C)=O)O1` as the compound, how does the Potency read?
**A.** Its Potency is “inactive”.

**Q.** For `C/C=C/[C@H]1[C@H]2C(=O)c3c(O)c(C)c(O)c(C)c3[C@]1(C(=O)O)C(=O)C=C2C`, which Potency is on record?
**A.** The Potency was “inactive”.

**Q.** For `CN1CC[C@@]2([C@@]34CCN(C)[C@@H]3Nc3ccccc34)c3ccccc3N[C@@H]12`, which Potency is on record?
**A.** The Potency was “inactive”.

**Q.** Which Potency does the source give for `Oc1ccc(C2Oc3cc(O)c4c(c3[C@@H]2c2cc(O)cc(O)c2)[C@H]2C(c3ccc(O)cc3)c3c(O)cc5c(c3[C@H]2C4c2ccc(O)cc2)[C@H](c2cc(O)cc(O)c2)C(c2ccc(O)cc2)O5)cc1` (stereo not given in full) here?
**A.** The Potency was “inactive”.

**Q.** With `CC(=O)N[C@H](C)c1nc(/C=C/C=C/C(=O)CC2CC(=O)CC[C@]2(C)O)cs1` (stereo not given in full) as the compound, how does the Potency read?
**A.** Its Potency is “inactive”.

**Q.** With `CO[C@@H]1[C@H](O)[C@@H](C)O[C@@H](OC[C@@H]2C(C)OC(=O)/C=C/[C@H](C)C(O[C@@H]3O[C@H](C)CC4(OC(=O)O[C@@H]4C)C3O)[C@@H](C)CC(C)C(=O)/C=C/[C@H]3OC23)[C@@H]1OC` (stereo not given in full) as the compound, how does the Potency read?
**A.** The Potency was “inactive”.

**Q.** Which Potency does the source give for `C/C=C1/CN2C3CC1C1C=CC(=O)N4c5ccccc5[C@@]3(C[C@@H]2C2=C[C@H]3C5CC6N(CC[C@@]67c6ccccc6N(C2=O)[C@@H]37)C/C5=C/C)[C@H]14` (stereo not given in full) here?
**A.** The Potency was “inactive”.

**Q.** Which Potency does the source give for `COc1cc([C@@H]2c3cc4c(cc3C[C@@]3(O[C@@H]5O[C@H](CO)[C@@H](O)[C@H](O)[C@H]5O)COC(=O)[C@H]23)OCO4)cc(OC)c1OC` here?
**A.** Its Potency is “inactive”.

**Q.** For `C[C@@]12CCC[C@@](C)(C(=O)O)[C@H]1CC[C@@]13C[C@@H](CC[C@H]12)[C@](C)(O)C3`, which Potency is on record?
**A.** Its Potency is “inactive”.

**Q.** With `CC[C@H]1[C@H](C)[C@H](c2cc(OC)c(OC)cc2OC)[C@@H](C)[C@H](c2cc(OC)c(OC)cc2OC)[C@@]12C=C(OC)C(=O)C=C2OC` as the compound, how does the Potency read?
**A.** The Potency was “inactive”.

**Q.** For `O=C1c2c(O)cc(O)cc2OC(c2ccc(O)cc2)C1O` (stereo not given), which Potency is on record?
**A.** The Potency was “inactive”.

**Q.** Which Potency does the source give for `C=C1CC[C@@H](Br)C(C)(C)[C@]12CC=C(C)C(=O)C2` here?
**A.** The Potency was “inactive”.

**Q.** For `CN1CC[C@@]23c4ccccc4N[C@@H]1[C@@]21CCN(C)[C@@H]3Nc2ccccc21`, which Potency is on record?
**A.** Its Potency is “inactive”.

**Q.** For `C=CC(C)(C)C(=O)[C@@H](C)[C@@H]1CC[C@@](C)(C=C)O1`, which Potency is on record?
**A.** Its Potency is “inactive”.

**Q.** Which Potency does the source give for `COc1cc2c(c(O)c1O)C(=O)c1c(coc1C)C2=O` here?
**A.** The Potency was “inactive”.

**Q.** With `C/C=C(/C)c1c(Cl)c(O)c(C)c2c1Oc1c(Cl)c(O)c(Cl)c(C)c1C(=O)O2` as the compound, how does the Potency read?
**A.** Its Potency is “inactive”.

**Q.** With `Cc1cc(O)cc2c1C(=O)c1c(O)cc(O)cc1C2=O` as the compound, how does the Potency read?
**A.** The Potency was “inactive”.

**Q.** For `C/C1=C/[C@@H](C)[C@H](O)[C@@H](O)/C=C/CC/C=C/C(=O)O[C@@H]1[C@H](C)C(=O)/C=C/CC1CC(=O)NC(=O)C1`, which Potency is on record?
**A.** The Potency was “inactive”.

**Q.** For `CC(C)=CCC[C@]12c3cc4c(cc3CC[C@@]1(C)[C@H](C)CC[C@@H]2O)[nH]c1ccccc14`, which Potency is on record?
**A.** The Potency was “inactive”.

**Q.** Which Potency does the source give for `CN1CC[C@]23c4ccccc4N[C@H]1[C@]21CCN(C)[C@H]3Nc2ccccc21` here?
**A.** The Potency was “inactive”.

**Q.** With `CCC(C)=C1OC(=O)[C@H](C)[C@H](O)[C@H](Cc2cccnc2)NC(=O)C(NC(=O)c2ncccc2O)C(C)OC1=O` (stereo not given in full) as the compound, how does the Potency read?
**A.** Its Potency is “inactive”.

**Q.** Which Potency does the source give for `COc1c(O)cc2c(c1O)C(=O)c1c(coc1C)C2=O` here?
**A.** Its Potency is “inactive”.

**Q.** Which Potency does the source give for `C/C=C(/C)c1c(Cl)c(OC)c(C)c2c1Oc1c(Cl)c(O)c(Cl)c(C)c1C(=O)O2` here?
**A.** Its Potency is “inactive”.

**Q.** For `C=C1[C@@]2(C)CC3C4(C)CCC(O)C(C)(C)C4CCC3(C)[C@]1(C(=O)OC)C(=O)C(C)(O)C2=O` (stereo not given in full), which Potency is on record?
**A.** The Potency was “inactive”.

**Q.** With `CO[C@H]1[C@@H](OC(=O)/C(C)=C\[C@@H]2O[C@@H]2[C@H]2O[C@H]2C)[C@H](O)[C@H](OCC23C[C@@H]4[C@H](C)CC[C@H]4C4(C=O)CC2C=C(C(C)C)C34C(=O)O)O[C@@H]1C` (stereo not given in full) as the compound, how does the Potency read?
**A.** The Potency was “inactive”.

**Q.** For `C=C[C@@]1(C)CC[C@@H]([C@H](C)C(=O)/C=C/C(C)(C)O)O1`, which Potency is on record?
**A.** The Potency was “inactive”.

**Q.** Which Potency does the source give for `C/C=C(/C)c1cc(O)c(C)c2c1Oc1cc(O)cc(C)c1C(=O)O2` here?
**A.** The Potency was “inactive”.

**Q.** Which Potency does the source give for `C/C(=C\CC[C@@H](C)[C@H]1CC[C@]2(C)C3=CCC4C(C)(C)[C@@H](O)C[C@@H](O)[C@]4(C)C3[C@H](O)C[C@@]12C)CO` (stereo not given in full) here?
**A.** The Potency was “inactive”.

**Q.** With `C/C=C/c1cc2c(c(=O)o1)C(=O)[C@@H](O)[C@H](C)O2` as the compound, how does the Potency read?
**A.** Its Potency is “inactive”.

**Q.** For `CC1=C(C)C(=O)OC(C(C)C2(O)CCC3C4C5OC5C5(O)CC=CC(=O)C5(C)C4CCC32C)C1` (stereo not given), which Potency is on record?
**A.** The Potency was “inactive”.

**Q.** For `O=C1CC(c2ccc(O)cc2)Oc2cc(O)ccc21` (stereo not given), which Potency is on record?
**A.** Its Potency is “inactive”.

**Q.** Which activation (cytotoxicity) does the source give for `COc1ccc([C@@H]2CC(=O)c3c(cc(O)c(C/C=C(\C)CCC=C(C)C)c3O)O2)cc1` here?
**A.** Its activation (cytotoxicity) is -1.61% [at 9.19 µM].

— PubChem BioAssay (NCATS)
